{"source": "PubChem BioAssay AID1851", "about": "(National Center for Advancing Translational Sciences (NCATS), 2009)", "note": "About 5,800 (36%) of roughly 16,000 compounds were called active. Inconclusive results (about 23%) are left out. The call rests on the fitted dose curve; in most records, active means well fitted curve in the direction sought with a large enough effect; inconclusive means small, poorly fitted or top-dose-only effect, or effect the other way; inactive means no such curve, though single readings can be large or run the other way. The list shows a part of the results. Square brackets hold non-standard residues; d marks the D form. Peptide text beside a SMILES is read from it. * marks the point of attachment. ξ: configuration not given here. Cbz = O=C(OCc1ccccc1)*; ξA = CC(N)C(=O)O", "data": [{"molecular_target": "Cytochrome P450 2C19 (Homo sapiens) (UniProt P33261)", "sequence (P33261 whole entry, looked up)": "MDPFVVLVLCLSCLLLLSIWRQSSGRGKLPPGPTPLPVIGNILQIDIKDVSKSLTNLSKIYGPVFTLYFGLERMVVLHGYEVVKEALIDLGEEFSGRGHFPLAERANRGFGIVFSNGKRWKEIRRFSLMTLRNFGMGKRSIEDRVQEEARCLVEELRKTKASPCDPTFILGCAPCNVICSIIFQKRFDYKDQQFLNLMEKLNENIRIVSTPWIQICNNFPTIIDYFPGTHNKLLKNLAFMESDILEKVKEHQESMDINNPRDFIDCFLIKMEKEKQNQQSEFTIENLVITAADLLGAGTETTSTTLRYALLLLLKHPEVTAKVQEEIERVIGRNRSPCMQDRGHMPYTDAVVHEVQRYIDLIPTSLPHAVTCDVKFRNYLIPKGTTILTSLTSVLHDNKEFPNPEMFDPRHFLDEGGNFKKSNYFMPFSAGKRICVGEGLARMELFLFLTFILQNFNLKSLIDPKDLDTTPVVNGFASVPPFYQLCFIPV", "assay": "Cytochrome panel assay with activity outcomes; on activity, negative = inhibition: on the % scale 0 is the no-effect control and ±100 the full control effect", "conditions": "recombinant CYP, pro-luciferin dealkylation, luminescence, p450-cyp2c19; series mostly up to 57.1 µM; activity, negative = inhibition: at the top concentration", "values": [{"smiles": "COc1ccc(-c2nc(-c3ccccc3)c(-c3cc([N+](=O)[O-])ccc3C)[nH]2)cc1O", "AC50": "8.91 µM (active)"}, {"smiles": "c1ccc2c(CN3CCN(Cc4c[nH]c5ccccc45)CC3)c[nH]c2c1", "activity, negative = inhibition": "1.09% [at 11.4 µM] (inactive)"}, {"smiles": "CN1CC(c2ccccn2)C2(SC(=S)N(Cc3ccccc3)C2=O)C12C(=O)Nc1ccccc12", "note": "(centres undefined)", "AC50": "1.12 µM (active)"}, {"smiles": "CN(N=O)c1ccc(/C=C\\c2ccnc3ccccc23)cc1", "activity, negative = inhibition": "14.4% [at 11.4 µM] (inactive)"}, {"smiles": "CCOc1ccc(/C(O)=C2/C(=O)C(=O)N(CCOCCO)C2c2cccnc2)cc1", "note": "(centres undefined)", "activity, negative = inhibition": "-4.48% (inactive)"}, {"smiles": "CCC(=O)N1CCc2cc(S(=O)(=O)NC(C(=O)NCc3ccc(F)cc3)C(C)C)ccc21", "note": "(centres undefined)", "activity, negative = inhibition": "-14.1% (inactive)"}, {"smiles": "COc1ccc(N2C(=O)CC(S/C(N)=N/N=C(\\C)c3cccs3)C2=O)cc1", "note": "(centres undefined)", "AC50": "7.08 µM (active)"}, {"smiles": "CCOc1cc(/C=N/NC(=O)c2cccc([N+](=O)[O-])c2)ccc1OS(=O)(=O)c1ccccc1", "AC50": "14.1 µM (active)"}, {"smiles": "CNS(=O)(=O)c1ccccc1C(=N)c1ccccc1", "activity, negative = inhibition": "-10% [at 11.4 µM] (inactive)"}, {"smiles": "Cc1cc(=O)c2cc(Cl)ccc2[nH]1", "AC50": "inactive"}, {"smiles": "Cc1sc(NC(=O)c2ccco2)c(C(c2ccncc2)N2CCOCC2)c1C", "note": "(centres undefined)", "AC50": "10 µM (active)"}, {"smiles": "COc1cccc(-c2csc(N3CCN(C(=S)Nc4ccccc4)CC3)n2)c1", "AC50": "1.78 µM (active)"}, {"smiles": "CC(=O)Oc1ccc2ccccc2c1C(NC(=O)Cc1ccccc1)c1ccc(Cl)cc1", "note": "(centres undefined)", "AC50": "1.26 µM (active)"}, {"smiles": "CCc1cc2c(nc1CC)CCN(CC/C(C)=N/O[C@@H](C)c1cn([C@@H]3COC[C@@H]3O)nn1)C2", "activity, negative = inhibition": "14.6% [at 11.4 µM] (inactive)"}, {"smiles": "O=C(O)CC(c1ccccc1)n1cnnn1", "note": "(centres undefined)", "activity, negative = inhibition": "28.7% (inactive)"}, {"smiles": "OCCCSCCO", "activity, negative = inhibition": "18.7% [at 11.4 µM] (inactive)"}, {"smiles": "C[N+]1(NCC[N@@+]2(C)CCc3ccccc3C2)CCCCC1", "activity, negative = inhibition": "13.4% [at 11.4 µM] (inactive)"}, {"smiles": "CS(=O)(=O)N1CCN(c2c(Cl)cccc2[N+](=O)[O-])CC1", "AC50": "14.1 µM (active)"}, {"smiles": "COCCn1c(=O)c(-c2ccc(Cl)cc2)nc2cnc(N(C)C)nc21", "activity, negative = inhibition": "6.88% (inactive)"}, {"smiles": "Cc1cc(F)ccc1S(=O)(=O)Nc1ccccc1C(=O)Nc1ccccc1N1CCOCC1", "AC50": "1.58 µM (active)"}, {"smiles": "O=C(Nc1ccccc1)N1CCC2(CC1)CCN(S(=O)(=O)c1ccccc1)CC2", "AC50": "15.8 µM (active)"}, {"smiles": "Cc1cnn(-c2cc(N/N=C/c3ccccc3)ncn2)c1", "activity, negative = inhibition": "21.7% (inactive)"}, {"smiles": "O=C(CSc1nnc(-c2ccco2)n1-c1ccccc1)NCc1ccco1", "AC50": "8.91 µM (active)"}, {"smiles": "COc1ccc(C(=O)N2CCC3(CC2)CN(C(=O)Nc2cccc(C#N)c2)C3)cc1", "activity, negative = inhibition": "19.4% (inactive)"}, {"smiles": "O=C1CC[C@H](NC(=O)c2ccccc2)C(=O)N1", "activity, negative = inhibition": "28.7% [at 11.4 µM] (inactive)"}, {"smiles": "CN(C)c1ncnc2c1ncn2CCn1cnc2c(N(C)C)ncnc21", "activity, negative = inhibition": "27.8% [at 11.4 µM] (inactive)"}, {"smiles": "CCN(CC)c1ccc(/C=C/c2nc3ccccc3s2)cc1", "AC50": "2 µM (active)"}, {"smiles": "COC(=O)CNC(=O)C(C)NC(=O)CNC(=O)OCc1ccccc1", "note": "(stereo not drawn) (Cbz-Gly-[ξA]-Gly-OMe)", "AC50": "31.6 µM (active)"}, {"smiles": "CC(C)(C)c1nc(SCC(=O)Nc2ccc(N3CCOCC3)cc2)c2ccccc2n1", "AC50": "10 µM (active)"}, {"smiles": "CCn1c(SCc2cccc(C)c2)nnc1-c1ccc(C)cc1", "AC50": "2.24 µM (active)"}, {"smiles": "NS(=O)(=O)c1cc2c(cc1C(F)(F)F)N[C@H](Cc1ccccc1)NS2(=O)=O", "activity, negative = inhibition": "-20.3% [at 25.6 µM] (inactive)"}, {"smiles": "O=C(COC(=O)c1ccccc1Nc1cccc(C(F)(F)F)c1)NCc1ccco1", "AC50": "2 µM (active)"}, {"smiles": "CC(=O)NC1(c2ccc(F)cc2)CCN(C(=O)Nc2ccc(F)cc2F)CC1", "AC50": "7.08 µM (active)"}, {"smiles": "C[N+](C)(N)Cc1csc(-c2ccc(Cl)cc2)n1", "activity, negative = inhibition": "8.52% [at 11.4 µM] (inactive)"}]}]}
